From PubChem BioAssay
BCR signal inh: qHTS Assay to Find Inhibitors of Chronic Active B-Cell Receptor Signaling. 0.05% of 340,000 active. Potency, µM (highest dose often 46.1 µM), for inactives: at the top dose activity change, negative = inhibition, actives largely listed as inhibitors. ABC-DLBCL IkBa-CBG/CBR reporter, luminescence ratio, 4 h; active = well fitted inhibition curve with a large enough effect in the signal ratio, with a control signal flat, not every such curve was filed as active; inconclusive = small, poorly fitted or top-dose-only effect, or effect the other way, or a change in a side signal; the % refers to the signal ratio;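 note: potency is the fitted concentration of half-maximal effect; plate controls were basal doxycycline-induced cells for no effect and cells given 10 µM MG132 for full effect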
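Concentration-response series (up to 46 uM) were applied to TMD8 dual-reporter cells for 4 h at 37C with doxycycline. Green/red ratio, after filter-overlap correction, defined %Activity; red signal alone was normalised to basal cells and zero luminescence.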
MCF10A rereplic: A quantitative high throughput screen for small molecules that induce DNA re-replication in MCF 10a normal breast cells; MCF 10A DNA re-replication, Hoechst nuclear intensity, 48 h; Potency, µM (highest dose often 46.1 µM), for the others: top-dose activity, positive = re-replication, usual class: activators; 2.9% of 350,000 active; AID 624296, 2012; note: potency is the fitted concentration of half-maximal effect; % of control where 0% means no effect; nearly all actives have a fitted effect of over 50% in size
SW480 rereplic: A quantitative high throughput screen for small molecules that induce DNA re-replication in SW480 colon adenocarcinoma cells; SW480 DNA re-replication, Hoechst DNA content imaging, 48 h; Potency, µM (series often up to 46.1 µM), without a hit: at the highest dose re-replication activation, most hits filed as activators; 1.8% of 340,000 active; note: potency is the fitted concentration of half-maximal effect; % of control where 0% means no effect; nearly all actives have a fitted effect of over 55% in size
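Image-based DNA-content assay: after two days of treatment, nuclei were labelled with the DNA dye Hoechst and imaged, and hits were compounds raising the count of nuclei showing high fluorescence intensity.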
TDP1 cell noCPT: qHTS for Inhibitors of human tyrosyl-DNA phosphodiesterase 1 (TDP1): qHTS in cells in absence of CPT. DT40 Tdp1-/- hTDP1 cells, no CPT, ATP luminescence, 48 h. Potency, µM (doses to about 46.2 µM), for inactives: top-dose activity change, negative = growth inhibition, hits mostly inhibitors. 15% of 420,000 active. AID 686978, 2013; note: potency is the fitted concentration of half-maximal effect; % is set by controls: 0 for no effect and ±100 for the full control effect; nearly all actives have a fitted effect of over 55% in size
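Seeded 400 DT40-hTDP1 cells/well (vehicle DMSO, no 20 nM CPT); pinned compounds; ≥48 hr at 37 °C; CellTiter-Glo luminescence as viability measure.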
TDP1 cell CPT: qHTS for Inhibitors of human tyrosyl-DNA phosphodiesterase 1 (TDP1): qHTS in cells in presence of CPT. 12% of 420,000 active. AID 686979, 2013. chicken DT40 Tdp1-/-;hTDP1 cells + 20 nM CPT, ATP luminescence, 48 h. Potency, µM (top dose mostly 46.2 µM), for the others: top-dose activity change, negative = growth inhibition, hits mostly inhibitors; note: potency is the fitted concentration of half-maximal effect; % is set by controls: 0 for no effect and ±100 for the full control effect; nearly all actives have a fitted effect of over 55% in size
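Cell growth measured by CellTiter-Glo luminescence after a minimum 48 h, 37 C compound exposure with 20 nM CPT in Tdp1-knockout DT40 cells stably expressing hTDP1, seeded 400/well; qHTS titration format.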
IL-1B inflam inh: qHTS for Inhibitors of Inflammasome Signaling: IL-1-beta AlphaLISA Primary Screen | THP-1 LPS/ATP IL-1B secretion, AlphaLISA, 16 h; stronger effect = lower value | 4.7% of 360,000 active | activity change, % at 57.5 µM; in the data active = activity change below about -50%; inconclusive = mostly about -30% to -49%; note: % is set by controls: 0 for no effect and ±100 for the full control effect
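Secreted IL-1B measured by AlphaLISA bead assay after 16 h compound exposure of THP-1 cells; compounds (final up to 57.5 uM) added 1 h before LPS (250 ng/mL) and ATP (1.25 mM) stimulation; lower signal means less secretion.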
* = called active by the depositor; ? = inconclusive; . = no result shown. Shown are actives, neighbours in structure and some others; about 19% of the full set was active somewhere. Unless noted, calls come from the whole dose curve; as a rule, active = well fitted curve in the direction sought with a large enough effect; inconclusive = small, poorly fitted or top-dose-only effect, or another doubt; inactive = no such curve, though single readings can be large; an effect the other way counts as inactive or inconclusive.

SMILES	BCR signal inh	MCF10A rereplic	SW480 rereplic	TDP1 cell noCPT	TDP1 cell CPT	IL-1B inflam inh
CC(=O)Nc1ccc(-c2ccnc3c2CC(C(=O)NCc2ccco2)O3)cc1 (configuration not stated)	.	.	.	0.0065µM*	0.184µM*	40.2
CCOC(=O)c1c(-c2ccc(-c3ccccc3)cc2)csc1NC(=O)CCN1CCOCC1	?	8.2µM*	23.0%	14.6µM*	18.4µM*	-50.0*
CN(C)S(=O)(=O)n1cc(/C=C(\NC(=O)c2ccccc2Cl)C(=O)NCCCn2ccnc2)c2ccccc21	0.7%	?	-44.0%	29.1µM*	18.4µM*	-24.2
COc1ccc(-c2cccc(-c3cc(=O)oc4ccc(C(C)(C)C)cc34)c2)cc1	-1.6%	0.5%	?	?	?	14.8
CC(C#N)(NC(=O)CN1CCN(S(=O)(=O)c2cccc(F)c2)CC1)C1CC1 (configuration not stated)	.	.	.	6.1%	1.7%	-11.0
CCc1ccc(-c2cc(C(F)(F)F)n3nc(C(=O)Nc4c(C)nn(Cc5ccc(F)cc5)c4C)cc3n2)s1	-0.6%	?	8.2µM*	23.1µM*	?	?
O=C(O)COc1ccc2occ(C(=O)c3ccccc3)c2c1	5.7%	-2.9%	-7.8%	-15.2%	-10.3%	1.0
CC1(C)Cc2c(cnn2-c2ccc(F)cc2)C(NC(=O)CCN2CCCCC2=O)C1 (configuration not stated)	1.0%	-0.4%	2.5%	-24.5%	-13.2%	16.1
O=C(c1ccco1)N1CCc2[nH]nc(-c3ccccc3)c2C1	?	-7.4%	3.2%	-10.3%	16.1%	-15.2
N#CC1(Cc2ccc(Cl)cc2)c2ccccc2C=CN1C(=O)c1ccccc1 (configuration not stated)	?	?	4.8%	18.4µM*	?	19.7
COc1ccccc1NC(=O)c1cc2c(=O)oc3ccc(C)cc3c2s1	.	.	.	?	-5.7%	.
FC(F)(F)c1cccc(Nc2c3c(nc4ccc(Cl)cc24)CCC3)c1	.	.	.	6.51µM*	7.31µM*	.
COCCNC(=O)C1(C)CCCN(Cc2csc(-c3ccc(Cl)cc3)n2)C1 (configuration not stated)	.	.	.	13µM*	11.6µM*	0.0
O=C(CN1C(=O)NC2(CCCC2)C1=O)NC(c1ccccc1)c1ccccc1	-9.0%	-30.6%	?	16.4µM*	?	-81.7*
CCCNC(=O)C1(C)CCCN(Cc2ccc(-c3ccccc3)cc2)C1 (configuration not stated)	.	.	.	5.8µM*	6.51µM*	?
CCn1cc(C(=O)OCC(=O)OC2CC(C)CCC2C(C)C)c(=O)c2ccc(C)nc21 (configuration not stated)	15.5%	?	2.6%	?	18.4µM*	-15.5
O=C(CSc1nnc(-c2cccc(F)c2)c(-c2cccc(F)c2)n1)NC1CCCCC1	-4.4%	.	.	?	?	.
CCOc1cc2[nH]c(=S)n(Cc3ccc(C(=O)NCCN(CC)CC)cc3)c(=O)c2cc1OCC	-0.2%	?	?	?	?	-98.5*
COCCN1C[C@@H](CO)O[C@@H](n2cnc3c(NCC(C)C)ncnc32)C1	.	.	.	-6.1%	-4.6%	25.4
C=CCn1c(=O)c2c(nc3n2CCCN3CCc2ccc(OC)c(OC)c2)n(C)c1=O	5.9%	6.2%	6.0%	-27.1%	4.2%	5.4
CCC(=O)NC(=S)Nc1ccc(NC(=S)NC(=O)c2ccccc2)cc1	?	-0.7%	0.1%	18.4µM*	?	0.5
O=C(Cc1ccc(F)cc1)NC1CC(=O)N(c2ccccc2)C1 (configuration not stated)	-15.0%	.	.	9.3%	6.3%	.
COC(=O)c1ccc2nc(-c3ccc(C)cc3)c(Cc3cccc(Cl)c3)n2c1	.	.	.	16.4µM*	16.4µM*	0.0
COc1ccc2[nH]c(=O)c(CN(CC3CCCO3)C(=S)Nc3cccc(C)c3)cc2c1 (configuration not stated)	14.7%	1.3%	6.1%	?	?	-15.4
N#C/C(=C\c1c(Oc2ccccc2F)nc2ccccn2c1=O)C(=O)NC1CCS(=O)(=O)C1 (configuration not stated)	-5.6%	16.4µM*	?	?	10.0%	?
SMILES	BCR signal inh	MCF10A rereplic	SW480 rereplic	TDP1 cell noCPT	TDP1 cell CPT	IL-1B inflam inh
CSc1ccc(CNC(=O)C2CCC(=O)N(CCc3cccc(F)c3)C2)cc1 (configuration not stated)	-0.4%	-2.3%	-29.9%	-1.2%	-17.6%	1.1
Cc1ccc(S(=O)(=O)N2c3ccccc3OC(C(=O)OC(C)(C)C)(C(=O)OC(C)(C)C)C2CC(=O)c2ccccc2)cc1 (configuration not stated)	.	.	.	5.8µM*	6.51µM*	-27.5
CS(=O)(=O)N(Cc1ccc(Cl)cc1)c1ccc(C(=O)N/N=C/c2cc3ccccc3nc2Cl)cc1	-1.1%	-0.4%	-8.0%	23.1µM*	?	3.2
C[C@H](CO)N1C[C@H](C)[C@@H](CN(C)CC2CCCCC2)Oc2c(NC(=O)Cc3ccccc3)cccc2C1=O	?	?	?	16.4µM*	14.6µM*	-70.0*
CCOC(=O)C1(C)CCN1C(=O)/C=C/c1ccccc1 (configuration not stated)	.	.	.	-20.6%	-24.2%	22.9
COc1ccccc1C(=O)NC(=O)COC(=O)CN1C(=O)NC(C)(C)C1=O	-1.0%	-2.7%	-96.9%	0.5%	-16.9%	-0.5
Cc1ccc(NC(=O)CSc2nnc(-c3ccccn3)n2N)c(Br)c1	?	-3.4%	14.6%	-7.9%	-0.7%	-14.0
Oc1ccc2cc(Br)ccc2c1CN1CCCC1	?	?	6.5%	23.1µM*	28.2%	-57.5*
COc1cc2ncnc(NCc3ccc(C)cc3)c2cc1OC	?	?	-0.6%	23.1µM*	?	-1.2
CCC(=O)Nc1cccc(C(=O)/C=C/c2cccs2)c1	?	24.2%	?	20.6µM*	?	-94.5*
Cc1ccc(S(=O)(=O)C(CNC(=O)c2ccccc2F)c2cccs2)cc1 (configuration not stated)	.	.	.	14.6µM*	?	.
Cc1ccccc1OCC(=O)OCC(=O)NC1CCCC1	.	.	.	-0.9%	7.4%	12.9
CN(C)c1ccc(C(=O)OCC(=O)NC2CCCCCC2)cc1	-6.6%	0.7%	-11.9%	?	-28.5%	0.7
CCC1=Nc2cc(C(=O)NCCCOC)ccc2Sc2ccc(Br)cc21	.	.	.	1.3µM*	1.3µM*	.
